Screening results as filed in PubChem.
ST2 inh – IL1RL1 inhibition. Q01638. inhibition, % for hits at 17 µM. actives 2.3% (n = 78,000). AlphaLISA ST2-Fc/biotin-IL-33 interaction, 1 h; in the data active = inhibition above about 30%
Target sequence (Q01638 whole entry, looked up): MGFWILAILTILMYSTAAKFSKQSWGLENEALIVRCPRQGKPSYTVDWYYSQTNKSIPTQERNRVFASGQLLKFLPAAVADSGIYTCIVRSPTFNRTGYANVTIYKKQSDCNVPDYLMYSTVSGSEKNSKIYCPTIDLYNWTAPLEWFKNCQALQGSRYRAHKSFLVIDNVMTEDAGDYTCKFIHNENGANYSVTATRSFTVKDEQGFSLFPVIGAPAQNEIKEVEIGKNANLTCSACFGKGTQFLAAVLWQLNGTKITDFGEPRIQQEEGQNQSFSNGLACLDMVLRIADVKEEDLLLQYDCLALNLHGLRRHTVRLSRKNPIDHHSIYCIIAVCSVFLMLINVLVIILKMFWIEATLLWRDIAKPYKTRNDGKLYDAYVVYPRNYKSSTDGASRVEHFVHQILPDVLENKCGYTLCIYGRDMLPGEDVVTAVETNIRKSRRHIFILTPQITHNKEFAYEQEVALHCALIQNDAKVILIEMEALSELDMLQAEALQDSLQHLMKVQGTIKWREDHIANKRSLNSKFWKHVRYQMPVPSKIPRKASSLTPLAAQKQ
The depositor's hits bear a star; i = inactive; ! = not active in a repeat. The sample as a whole holds a higher share of hits than the screen did.

SMILES	ST2 inh
CN(C)c1ccc(/C=C2\c3cc([N+](=O)[O-])ccc3-c3c2cc([N+](=O)[O-])cc3[N+](=O)[O-])cc1	i
C1CCCC(N2CCC(N3CCCCCC3)CC2)CC1	i
Cc1ccccc1-n1nc2c(c1NC(=O)COc1ccc(Cl)cc1Cl)CS(=O)C2 (stereo not given)	i
COc1ccc(O)c(C=Nc2c(C)n(C)n(-c3ccccc3)c2=O)c1	i
Cc1ccc(-c2ccnc(NCc3c(C)ncc4c3CCNC4)n2)c(C)n1	i
CCOC(=O)c1c(NC(=O)c2cccc(Br)c2)sc(C(C)=O)c1C	i
O=[N+]([O-])c1cc2c(cc1C=Nc1ccc(I)cc1)OCO2	i
O=C(Nc1ccccc1O)c1cc2ccccc2oc1=O	34%*
Cn1c(=O)c(/C=C/c2cccs2)nc2ccccc21	36%*
Cc1ccccc1N1C(=O)c2cccnc2C1=O	i
O=C(C#Cc1ccc([N+](=O)[O-])cc1)c1ccccc1	33%*
CCCCC(=O)NCc1nc2cccnc2n1CCOC	i
Cc1cccc(C(C)C)c1NC(=O)c1ccc(Br)cc1	i
COc1cc(NC(=O)NC[C@H]2O[C@@H](CO)[C@@H](O)[C@H]2N2CCN(C)CC2)cc(OC)c1	i
COCCCN1CCC(CNC2CCSCC2)C1 (stereo not given)	i
O=C(Nc1cccc(NC(=O)c2ccc3c(c2)OCO3)n1)c1ccc2c(c1)OCO2	i
Cc1ccccc1N1C(N)=C(C#N)C(c2ccc(F)cc2)C2=C1CCCC2=O (stereo not given)	i
COc1ccc2c(C)c(Cc3ccccc3)c(=O)oc2c1C	i
CCOCCc1nnc(NC(=O)Nc2ccccc2OC)s1	i
O=C(Nc1cccc(-c2ccco2)c1)C1CCN(C(=O)c2ncoc2C2CC2)CC1	i
O=C(O)c1ccc(C2SCC(=O)N2CCc2ccccc2)cc1 (stereo not given)	i
COc1ccc(/C=c2\sc3n(c2=O)CN(c2ccc(C)cc2)CN=3)cc1	31%*
CC(C)c1cc(C(=O)Nc2ccc(F)cc2F)no1	i
Cc1ccc(OCCCN2CCCCC2)c([N+](=O)[O-])c1	i
CCOc1ccc2c(c1)C(=O)c1cc(OCC)ccc1-2	46%*
SMILES	ST2 inh
CN(C)c1ccc(CNc2ccc3c(c2)ncn3C)cc1	46%*!
CC(C)(C)C(=O)Cn1c(=O)n(-c2ccccc2)c(=O)c2sccc21	i
O=C1C(Nc2ccc(O)cc2)=CC(=NS(=O)(=O)c2cccs2)c2ccccc21	88%*
Cc1cc(N(C)C)nc(Nc2ccc(NC(=O)c3ccccc3C(F)(F)F)cc2)n1	i
Cc1cccc(-c2cccc(NC(=O)C3CCCN(C(=O)C4=NN(C)C(=O)CC4)C3)c2)c1 (stereo not given)	i
CC1=NOC(C(=O)Nc2ccccc2OCCCc2ccccc2)C1 (stereo not given)	i
CC1=C[C@@H](CNC(=O)c2ccccn2)[C@H](C(C)C)C[C@H]1CC(=O)NCCN1CCOCC1	i
O=C(NCc1cnn2ccccc12)c1ccnc(-n2cnnc2)c1	i
COc1cc(-c2ncnn2-c2cccc(Cl)c2C)cc(OC)c1OC	33%*
CC1=NN(c2ccc(Br)cc2)C(=O)/C1=C\c1ccc(N(C)C)c([N+](=O)[O-])c1	i
COc1ccc(C2CC(C3C(=O)c4ccccc4C3=O)=NN2)cc1 (stereo not given)	36%*
O=C(COc1ccccc1Br)Nc1ncn[nH]1	i
Cc1ccc(-c2noc(CCC(=O)Nc3ccc4c(c3)OCO4)n2)cc1	i
CC(C)CCCC1CN(C(=O)c2ccc(=O)[nH]n2)CCO1 (stereo not given)	i
O=c1[nH]c(-c2ccc(Cl)cc2)nc2ccccc12	i
C=CCSc1nnc2c(n1)OC(c1ccc(O)c([N+](=O)[O-])c1)Nc1ccccc1-2 (stereo not given)	i
COc1cccc(OC)c1OC	i
Nc1c(C(=O)c2ccc(Br)cc2)sc2nc3c(cc12)CCC3	i
COc1c(/C=C2/OC(=O)c3c2cc(C)[nH]c3=O)ccc(Cl)c1Cl	i
Cc1cc2c3c(c1)C1C=CCC1C(C(=O)O)N3CC1CC=CC21 (stereo not given)	33%*
N#CC1=C(N)Oc2[nH]c(=O)[nH]c(=O)c2C1c1ccccc1 (stereo not given)	i
Cc1ccc(Nc2nc(-c3ccc(F)cc3)cs2)cc1C	i
CCOc1c(O)ccc(/C=C2\C(=O)Nc3ccc(Br)cc32)c1[N+](=O)[O-]	i
c1ccc(C2Oc3ccccc3C3CC(c4cccs4)=NN32)cc1 (stereo not given)	34%*
Cc1nc2ccccc2c(=O)n1CC(=O)NCc1ccccc1	i
SMILES	ST2 inh
CC1=CC(=O)C=C(C)C1=NOC(=O)c1ccc([N+](=O)[O-])cc1[N+](=O)[O-]	i
CS(=O)(=O)c1ccc2nc(NC(=O)c3ccc4c(c3)OCCO4)sc2c1	i
O=[N+]([O-])c1ccc2nc(/C=C/c3ccco3)[nH]c2c1	32%*
N#Cc1c(N=CC2C(=O)c3ccccc3C2=O)sc2c1CCCC2	i
CCOc1ccc2nc(NC(=O)C3CCCCC3)sc2c1	i
Cn1c(=O)c2c(nc(SCC(=O)Nc3ccc4c(c3)OCO4)n2Cc2ccccc2)n(C)c1=O	i
C=C1c2cc(OCC)ccc2NC(=O)N1c1ccccc1	i
Cc1ccc(/C=C(\C#N)c2nc(-c3ccc([N+](=O)[O-])cc3)cs2)cc1	i
COc1ccc(CCN(C)C2CCCN(C(=O)CC3=CCCCC3)C2)cc1OC (stereo not given)	i
COc1cccc(NC(=O)NC[C@H]2O[C@@H](CO)[C@@H](O)[C@H]2N2CCC(C)CC2)c1	i
CC(=O)OCCn1nc(-c2ccccc2)c2ccccc2c1=O	i
NC(=O)c1ccc(NC(=O)c2ccccc2)cc1	i
O=S(=O)(Nc1ccc(F)c(Cl)c1)c1cccs1	i
CCN(CC)C(=NS(=O)(=O)c1cc(C)ccc1C)c1ccccc1	i
CCOC(=O)N1CCN(C(=O)c2ccc(N3CCC(NCCc4ccncc4)CC3)cc2)CC1	i
CCSc1nc2c(c(=O)[nH]1)C(c1ccc(C)cc1)C1=C(CC(C)(C)CC1=O)N2 (stereo not given)	i
CC(=O)Nc1c(C(C)=O)c(C)nc2ccccc12	i
Cc1cc(=O)c2c([nH]1)C(O)=C(CN(C)C)C(=O)C2=O	43%*
COc1cc(C=O)ccc1OCCOc1c(C)cc(C)cc1Br	i
Cc1cc(C=O)c(C)n1-c1ccc(C(=O)O)c(Cl)c1	i
O=C(O)C1CC=CCC1C(=O)Nc1ccc2c(c1)OCO2 (stereo not given)	i
CC(=O)Nc1cccc(OCc2cc(=O)n3cc(Cl)ccc3n2)c1	i
Cc1cccc(N(CC(=O)Nc2ccccc2Cl)S(=O)(=O)c2ccccc2)c1C	i
CCOc1ccc(C(=O)Nc2ccc3nn(-c4ccc(OC)c(Cl)c4)nc3c2)cc1[N+](=O)[O-]	40%*
Brc1ccc(Nc2nc(-c3ccccn3)cs2)cc1	i
